PP5 primary: PP5 phosphatase inhibitors, primary screen, biochemical, fluorescence. purified PP5c, OMFP substrate fluorescence. inhibition, % at 6.7 µM. hit rate 0.18% among 320,000. AID 1987, 2009;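 active = inhibition above the campaign's mean inhibition across all tested compounds plus 3 SD, cut at about 9.5% in these data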
Target sequence (P53041 whole entry, looked up): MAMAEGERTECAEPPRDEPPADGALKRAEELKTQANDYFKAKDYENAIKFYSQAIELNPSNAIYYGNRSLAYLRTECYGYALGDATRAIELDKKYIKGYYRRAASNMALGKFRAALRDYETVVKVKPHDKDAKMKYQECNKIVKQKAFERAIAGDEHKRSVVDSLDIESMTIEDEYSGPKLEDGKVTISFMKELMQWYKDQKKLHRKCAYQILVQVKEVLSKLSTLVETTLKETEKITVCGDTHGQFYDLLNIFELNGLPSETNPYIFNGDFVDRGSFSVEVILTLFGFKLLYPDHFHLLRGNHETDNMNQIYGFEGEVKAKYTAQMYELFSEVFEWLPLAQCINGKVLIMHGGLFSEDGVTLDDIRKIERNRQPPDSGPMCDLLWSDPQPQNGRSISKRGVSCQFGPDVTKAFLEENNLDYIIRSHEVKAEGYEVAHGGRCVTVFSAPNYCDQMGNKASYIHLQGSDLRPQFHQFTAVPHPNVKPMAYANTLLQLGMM
PAFAH1B3 FP inh: PAFAH1B3 enzyme inhibitors, primary screen, biochemical, fluorescence polarization, human | recombinant PAFAH1B3, FP-rhodamine probe | hit rate 0.28% among 340,000 | Platelet-activating factor acetylhydrolase IB subunit alpha1 (Homo sapiens), Q15102 | inhibition, % at 3.39 µM | AID 492972, 2010;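 active = inhibition above the screen-wide average of all tested compounds plus 3 SD, cut at about 25% in these data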
pPAFAH inh: pPAFAH enzyme inhibitors, primary screen, biochemical, fluorescence polarization, human | inhibition, % at 3.39 µM | hit rate 1.5% among 330,000 | recombinant pPAFAH, FP-rhodamine probe fluorescence polarization | Platelet-activating factor acetylhydrolase (Homo sapiens), Q13093;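 active = inhibition above the mean inhibition across the screen plus 3 SD, cut at about 25% in these data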;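 also: inhibitors block binding of the rhodamine activity-based probe so polarization drops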
PAFAH2 inh: PAFAH2 enzyme inhibitors, primary screen, biochemical, fluorescence polarization, human; recombinant PAFAH2, FP-rhodamine activity probe; Platelet-activating factor acetylhydrolase 2, cytoplasmic (Homo sapiens), Q99487; hit rate 0.99% among 340,000; inhibition, % at 3.39 µM;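 active = inhibition above the mean over all tested compounds plus 3 SD, cut at about 30% in these data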;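 also: inhibitors block probe labeling of enzyme so polarization drops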
PAFAH1B2 FP inh: PAFAH1B2 enzyme inhibitors, primary screen, biochemical, fluorescence polarization, human. hit rate 1.2% among 340,000. inhibition, % at 3.39 µM. Platelet-activating factor acetylhydrolase IB subunit alpha2 (Homo sapiens), P68402. recombinant PAFAH1B2, FP-rhodamine activity probe;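 active = inhibition above the mean of all tested compounds plus 3 SD, cut at about 24% in these data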
PP1 counter: PP1-alpha phosphatase inhibitors, primary screen, counter-screen for PP5 inhibitor project, biochemical, fluorescence, OMFP substrate, single point; inhibition, % at 6.7 µM; hit rate 0.9% among 320,000; purified PP1alpha;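 active = inhibition above the mean inhibition of all tested compounds plus 3 SD, computed separately for each screening campaign, cut at about 15% in these data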
PP1 confirm: PP1 phosphatase inhibitors, confirmation, biochemical, fluorescence, OMFP substrate, triplicate; shares compounds with PP1 counter; purified PP1alpha; inhibition, % at 6.7 µM; hit rate 52% among 1,900; AID 2358, 2010;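 active = mean PP1 inhibition above a set limit taken from the earlier primary screen, cut at about 15% in these data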
PP5 counter: PP5 phosphatase inhibition by PP1 hits, confirmation, counter-screen for PP1 inhibitor project, biochemical, fluorescence, triplicate; shares compounds with PP1 counter; purified PP5c, OMFP fluorescence; inhibition, % at 6.7 µM; hit rate 4% among 1,900; AID 2360, 2010;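 active = mean PP5 inhibition over triplicate wells above about 9.5% taken from the earlier PP1 screen, limit read from the data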
Of the large screens only hits and unclear results are named; the others gave an inactive call (follow-up assays come after a bar, where shown). An excerpt weighted towards active compounds, which were near 3.4% of everything screened.

C=CCSC1=N/C(=C\c2ccc(C(=O)O)cc2)C(=O)S1	none
CCOc1ccccc1C(=O)OCC(=O)Nc1nnc(-c2ccccc2)o1	none
O=C(Nc1nc(-c2ccccn2)cs1)c1cccc(S(=O)(=O)N2CCOCC2)c1	PP1 counter 30 | PP1 confirm 32 | PP5 counter inactive
O=C(COC(=O)Cc1c(Cl)cccc1Cl)NC1CCCC1	none (no result: PP5 primary, PP1 counter)
Cc1ccccc1NC(=S)NCC1CCN(C(C)c2ccccc2)C1 (stereo unspecified)	PP1 counter 25 | PP1 confirm inactive | PP5 counter inactive
Cc1cc(C)cc(Nc2ccc(C(=O)O)cc2N)c1	none
COc1cccc2cc(C(=O)C3=C(O)C(=O)N(CCN4CCOCC4)C3c3ccc(C(C)(C)C)cc3)oc12 (stereo unspecified)	PP1 counter 21 | PP1 confirm 27 | PP5 counter inactive
COc1ccc(C2/C(=C(\O)c3ccc4c(c3)OCCO4)C(=O)C(=O)N2c2nc(C)c(C(C)=O)s2)cc1 (stereo unspecified)	PP1 counter 19 | PP1 confirm inactive | PP5 counter inactive
Cc1ccc(-c2cc(C(=O)NCCCn3ccnc3)c3cc(Br)ccc3n2)o1	PP1 counter 32 | PP1 confirm inactive | PP5 counter inactive
COCCn1c(=NC(=O)c2cccs2)sc2cc(NC(C)=O)ccc21	PP1 counter 19 | PP1 confirm inactive | PP5 counter inactive
COc1ccc(NC(=O)C2CCCCN2S(=O)(=O)c2ccccc2)cc1S(=O)(=O)N1CCOCC1 (stereo unspecified)	none (no result: PP5 primary, pPAFAH inh, PP1 counter)
CCN(Cc1nc2ccccc2c(=O)[nH]1)C(=O)COc1ccccc1-c1ccccc1	none
CCNC(=O)NC(=O)COC(=O)c1cccc(NS(=O)(=O)/C=C/c2ccccc2)c1	none
CC(=O)NCCc1ccc(S(=O)(=O)NCc2ccc3c(c2)OCO3)cc1	none
Cc1ccc(C(=O)OCC(=O)Nc2ccc3c(c2)OCO3)c(O)c1	none
CCN(CC(=O)Nc1c(F)cccc1F)C(=O)CCNS(=O)(=O)c1ccccc1C(F)(F)F	none
O=c1c(C(c2ccccc2)c2c(O)sc3ccccc3c2=O)c(O)sc2ccccc12	PP1 counter 25 | PP1 confirm 31 | PP5 counter inactive
CCCCC(CC)CN=C(N)NC(N)=NCCCCCCN=C(N)NC(N)=NCC(CC)CCCC (stereo unspecified)	PP1 counter 46 | PP1 confirm 29 | PP5 counter inactive
OC1(c2ccc(Cl)cc2)CCN(Cc2cn[nH]c2-c2ccccc2)CC1	none
O=S(=O)(c1ccccc1)N1CCC(=NO)CC1	none
O=C(Nc1nc(-c2ccccc2)cs1)c1ccccc1NS(=O)(=O)c1ccc(F)cc1	PP1 counter 21 | PP1 confirm 21 | PP5 counter 13
COc1ccc(C(=O)Nc2cccc(/C=C(\CCC(=O)O)c3nc4ccccc4s3)c2)cc1	PP1 counter 23 | PP1 confirm inactive | PP5 counter inactive
CC1CCCCN1S(=O)(=O)c1ccc(C(=O)Nc2nnc(C3CC3)o2)cc1 (stereo unspecified)	PP1 counter 20 | PP1 confirm inactive | PP5 counter inactive
O=C(Nc1nc(-c2ccc(-c3ccccc3)cc2)cs1)C1=COCCO1	PP1 counter 21 | PP1 confirm 34 | PP5 counter inactive
NC(=O)CC(NC(=O)Cc1cccc2ccccc12)c1ccc(NCCOc2ccccc2)c([N+](=O)[O-])c1 (stereo unspecified)	PP1 counter 23 | PP1 confirm 27 | PP5 counter inactive
COc1ccc(Oc2cn[nH]c2-c2ccc(O)cc2O)cc1	none
NS(=O)(=O)c1ccc(CNC(=O)c2cc(-c3cccnc3)nc3ccc(Br)cc23)cc1	none
COc1ccc(CNC(=O)COC(=O)C2CC2C)cc1OC (stereo unspecified)	none
COc1cc(C(=O)NCC2CCCCC2)cc(OC)c1OC	none
COc1ccccc1OCCCOc1ccc(/C=C2\SC(=O)NC2=O)cc1OC	none
O=C(Nc1nnc(C2CC2)o1)c1ccc(S(=O)(=O)N2CCCCC2)cc1	PP1 counter 20 | PP1 confirm inactive | PP5 counter inactive
Cc1nn(-c2ccccc2)c2sc(C(=O)NNC(=O)COc3ccccc3)cc12	PP1 counter 23 | PP1 confirm 22 | PP5 counter inactive
Cc1ccc(CN2C(=O)N/C(=C\c3ccc(-c4ccc(C(=O)O)cc4C)o3)C2=O)cc1	none
COC(=O)C1=C(C)N(Cc2ccccc2)C(=NCc2cccc(C(F)(F)F)c2)N[C@H]1c1cccc(C(F)(F)F)c1	none (no result: PP5 primary, PP1 counter)
COc1ccc(NC(=O)c2ccc(NCCN3C(=O)CCC3=O)c([N+](=O)[O-])c2)cc1	none
Cc1ccc(S(=O)(=O)NC(C)CCc2ccccc2)cc1C(N)=O (stereo unspecified)	none
O=C1CCCc2oc3c(cc(NS(=O)(=O)c4ccc5c6c(cccc46)C(=O)N5)c4ccccc43)c21	PP1 counter 20 | PP1 confirm inactive | PP5 counter inactive
O=c1[nH]n2c(=O)c3c([nH]c2c1N=Nc1cccc(C(F)(F)F)c1)CCCC3	pPAFAH inh 28, PAFAH1B2 FP inh 30, PP1 counter 26 | PP1 confirm 24 | PP5 counter inactive
CC(=O)OCCCN1c2ccccc2Nc2nnc(-c3ccccc3)cc21	PP1 counter 29 | PP1 confirm 28 | PP5 counter inactive
O=c1[nH]c(CN2CCc3ccccc32)nc2scc(-c3cccs3)c12	PP1 counter 19 | PP1 confirm inactive | PP5 counter inactive
Cc1cccc(NC(=O)CNC(=O)c2sc3ccccc3c2Cl)n1	PP1 counter 22 | PP1 confirm inactive | PP5 counter inactive
Oc1c(C(Nc2cccc(C(F)(F)F)c2)c2ccncc2)ccc2cccnc12 (stereo unspecified)	PP1 counter 18 | PP1 confirm inactive | PP5 counter inactive

Screening data: PubChem BioAssay, The Scripps Research Institute Molecular Screening Center
